Inconclusive results are not listed. Active and inactive are the calls of the source. Calls come from the whole dose curve; as a rule, active = well fitted curve in the direction sought with a large enough effect; inconclusive = small, poorly fitted or top-dose-only effect, or another doubt; inactive = no such curve, though single readings can be large; an effect the other way counts as inactive or inconclusive. Bridge positions count the residues as written; N and C are the ends. Square brackets hold non-standard residues; d marks the D form. Peptide text beside a SMILES is read from it. * marks the point of attachment. ξ: configuration not given here. Ileψ(thiazoline)Cys = CC[C@H](C)[C@H](N)C1=N[C@H](C(=O)*)CS1; ξDab(CH2SO3H) = NC(CCNCS(=O)(=O)O)C(=O)O; d(aIle) = CC[C@H](C)[C@@H](N)C(=O)O; Heptanoyl(6-Me) = CC(C)CCCCC(=O)*; dOrn = NCCC[C@@H](N)C(=O)O; Dab = NCC[CH](N)C(=O)O
Tests used:
[1] = molecular target: ATP-dependent 6-phosphofructokinase (Trypanosoma brucei brucei) (UniProt O15648); assay: qHTS Assay to Find Inhibitors of T. brucei phosphofructokinase: hit validation (AID 492961);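 note: luminescence reports ADP formed as PFK phosphorylates fructose-6-phosphate with ATP; % is set by controls: 0 for no effect and ±100 for the full control effect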
ATP-dependent 6-phosphofructokinase (Trypanosoma brucei brucei), sequence (O15648 whole entry, looked up): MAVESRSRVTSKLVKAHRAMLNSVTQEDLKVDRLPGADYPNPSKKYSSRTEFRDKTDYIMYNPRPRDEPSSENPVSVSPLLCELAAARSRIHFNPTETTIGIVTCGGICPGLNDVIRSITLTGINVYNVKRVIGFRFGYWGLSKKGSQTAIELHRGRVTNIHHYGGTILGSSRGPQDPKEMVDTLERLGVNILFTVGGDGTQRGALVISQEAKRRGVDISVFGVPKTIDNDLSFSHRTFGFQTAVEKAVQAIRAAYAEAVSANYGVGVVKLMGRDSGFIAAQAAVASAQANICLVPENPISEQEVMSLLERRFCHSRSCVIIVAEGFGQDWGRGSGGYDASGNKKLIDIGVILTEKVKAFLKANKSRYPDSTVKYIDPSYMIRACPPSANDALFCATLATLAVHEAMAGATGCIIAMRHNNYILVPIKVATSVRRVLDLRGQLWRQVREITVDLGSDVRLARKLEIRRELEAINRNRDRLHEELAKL
Outline: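 PFK 1.25 nM, F6P 0.5 mM, ATP 0.1 mM, MgCl2 5 mM, 0.1 M TEA pH 8.0, Tween20 0.01%, BSA 0.1%; 45 min RT. ADP-Glo two-step detection, luminescence. qHTS titration; curve fitting with curve-class categorization.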

[2] = molecular target: Ubiquitin carboxyl-terminal hydrolase 1 (Homo sapiens) (UniProt O94782); assay: Inhibitors of USP1/UAF1: Pilot qHTS (AID 504865);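 note: rhodamine fluorescence freed from ubiquitin-rhodamine substrate followed over time; top concentration of the series differs between compounds; % is set by controls: 0 for no effect and ±100 for the full control effect; nearly all actives have a fitted effect of over 35% in size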
Ubiquitin carboxyl-terminal hydrolase 1 (Homo sapiens), sequence (O94782 whole entry, looked up): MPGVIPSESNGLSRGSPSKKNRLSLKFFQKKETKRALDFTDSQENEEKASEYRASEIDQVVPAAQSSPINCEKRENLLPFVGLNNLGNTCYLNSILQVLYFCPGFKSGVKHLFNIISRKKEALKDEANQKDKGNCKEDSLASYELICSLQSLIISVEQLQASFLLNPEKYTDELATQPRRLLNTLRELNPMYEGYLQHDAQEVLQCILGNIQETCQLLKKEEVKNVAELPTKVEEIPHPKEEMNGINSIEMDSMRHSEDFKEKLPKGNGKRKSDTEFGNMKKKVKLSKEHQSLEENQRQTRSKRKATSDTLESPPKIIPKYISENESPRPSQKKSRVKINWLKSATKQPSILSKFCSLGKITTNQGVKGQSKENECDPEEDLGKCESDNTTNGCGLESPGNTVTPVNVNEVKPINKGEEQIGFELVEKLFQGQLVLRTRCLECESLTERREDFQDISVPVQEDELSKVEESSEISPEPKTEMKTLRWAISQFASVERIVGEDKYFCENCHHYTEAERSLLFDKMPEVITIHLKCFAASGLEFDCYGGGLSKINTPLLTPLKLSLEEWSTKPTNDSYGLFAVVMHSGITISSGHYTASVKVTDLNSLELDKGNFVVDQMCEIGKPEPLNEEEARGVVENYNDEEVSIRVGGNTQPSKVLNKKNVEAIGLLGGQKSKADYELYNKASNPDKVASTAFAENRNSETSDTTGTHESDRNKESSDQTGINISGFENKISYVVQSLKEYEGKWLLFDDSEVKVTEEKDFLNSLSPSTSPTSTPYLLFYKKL
Outline: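 Deubiquitinase activity followed as kinetic rhodamine fluorescence release from 150 nM Ub-Rho. 1 nM USP1/UAF1 with compound, after 15 min room-temperature preincubation, in HEPES pH 7.8 buffer containing TCEP, EDTA, BSA and Tween-20.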

[3] = molecular target: Luciferin 4-monooxygenase (Photinus pyralis) (UniProt P08659); assay: Biochemical firefly luciferase enzyme assay for NPC (AID 624030);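 note: purified P. pyralis luciferase at 10 nM with luciferin and ATP substrate; 0% = DMSO and -100% = full luciferase inhibition by PTC124 control; nearly all actives have a fitted effect of over 70% in size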
Luciferin 4-monooxygenase (Photinus pyralis), sequence (P08659 whole entry, looked up): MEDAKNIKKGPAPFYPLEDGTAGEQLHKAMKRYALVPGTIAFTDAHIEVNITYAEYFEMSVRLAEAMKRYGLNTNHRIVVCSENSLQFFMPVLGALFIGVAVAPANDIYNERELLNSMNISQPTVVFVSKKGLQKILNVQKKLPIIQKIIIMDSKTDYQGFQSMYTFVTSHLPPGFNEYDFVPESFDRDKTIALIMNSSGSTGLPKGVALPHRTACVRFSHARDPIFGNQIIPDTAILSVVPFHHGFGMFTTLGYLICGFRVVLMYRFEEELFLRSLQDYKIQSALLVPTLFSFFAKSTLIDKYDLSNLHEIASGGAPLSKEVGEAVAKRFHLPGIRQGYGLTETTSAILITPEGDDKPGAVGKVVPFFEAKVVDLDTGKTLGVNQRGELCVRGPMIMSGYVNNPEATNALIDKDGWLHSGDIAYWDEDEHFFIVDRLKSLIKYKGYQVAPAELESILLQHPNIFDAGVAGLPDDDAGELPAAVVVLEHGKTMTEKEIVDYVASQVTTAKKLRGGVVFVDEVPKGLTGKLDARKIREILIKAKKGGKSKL
Outline: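 Counter-screen for direct inhibition of the luciferase enzyme by approved-drug library compounds, run at 10 nM enzyme in 50 mM Tris acetate (final). Luminescence was read within 5 min of enzyme-buffer addition and normalized to PTC124 versus DMSO (0%).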

[4] = qHTS profiling for inhibitors of Plasmodium falciparum proliferation (AID 504749);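 note: 0% = DMSO vehicle and full inhibition = artemisinin control; nearly all actives have a fitted effect of over 60% in size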; details: P. falciparum in erythrocytes, SYBR Green DNA, 72 h, at 28.7 µM (top of the series)
Outline: (§1)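 P. falciparum-infected erythrocytes (0.3% parasitemia, 2.5% hematocrit final) were exposed to compounds for 72 h at 37 C in 5% CO2, then lysed with SYBR Green buffer overnight at room temperature; parasite DNA fluorescence was normalized to artemisinin and DMSO controls.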

ATS189 = assay: as above; details: P. falciparum in erythrocytes, SYBR Green DNA, 72 h; series mostly up to 28.7 µM
Outline: as §1

C2A = assay: as above; details: P. falciparum in erythrocytes, SYBR Green DNA, 72 h; series mostly up to 28.7 µM
Outline: as §1

CP191 = assay: as above; details: P. falciparum in erythrocytes, SYBR Green DNA, 72 h; series mostly up to 28.7 µM
Outline: as §1

CP192 = assay: as above; details: P. falciparum in erythrocytes, SYBR Green DNA, 72 h; series mostly up to 28.7 µM
Outline: as §1

CP201 = assay: as above; details: P. falciparum in erythrocytes, SYBR Green DNA, 72 h; series mostly up to 28.7 µM
Outline: as §1

CP215 = assay: as above; details: P. falciparum in erythrocytes, SYBR Green DNA, 72 h; series mostly up to 28.7 µM
Outline: as §1

CP237 = assay: as above; details: P. falciparum in erythrocytes, SYBR Green DNA, 72 h; series mostly up to 28.7 µM
Outline: as §1

CP238 = assay: as above; details: P. falciparum in erythrocytes, SYBR Green DNA, 72 h; series mostly up to 28.7 µM
Outline: as §1

CP268 = assay: as above; details: P. falciparum in erythrocytes, SYBR Green DNA, 72 h; series mostly up to 28.7 µM
Outline: as §1

CP269 = assay: as above; details: P. falciparum in erythrocytes, SYBR Green DNA, 72 h; series mostly up to 28.7 µM
Outline: as §1

CP286 = assay: as above; details: P. falciparum in erythrocytes, SYBR Green DNA, 72 h; series mostly up to 28.7 µM
Outline: as §1

CP325 = assay: as above; details: P. falciparum in erythrocytes, SYBR Green DNA, 72 h; series mostly up to 28.7 µM
Outline: as §1

CP329 = assay: as above; details: P. falciparum in erythrocytes, SYBR Green DNA, 72 h; series mostly up to 28.7 µM
Outline: as §1

FAB9 = assay: as above; details: P. falciparum in erythrocytes, SYBR Green DNA, 72 h; series mostly up to 28.7 µM
Outline: as §1

JCK = assay: as above; details: P. falciparum in erythrocytes, SYBR Green DNA, 72 h; series mostly up to 28.7 µM
Outline: as §1

PC49 = assay: as above; details: P. falciparum in erythrocytes, SYBR Green DNA, 72 h; series mostly up to 28.7 µM
Outline: as §1

CN1C2CCC1C(C(=O)O)C(OC(=O)c1ccccc1)C2 (centres undefined)
inactive: outcome [1] | Potency [2] | Potency [3] | activity, negative = inhibition ([4]; parasite line A) 9.89% | activity, negative = inhibition ([4]; parasite line B) 6.56% | Potency (ATS189) | Potency (C2A) | Potency (CP191) | Potency (CP192) | Potency (CP201) | Potency (CP215) | Potency (CP237) | Potency (CP238) | Potency (CP268) | Potency (CP269) | Potency (CP286) | Potency (CP325) | Potency (CP329) | Potency (FAB9) | Potency (JCK) | Potency (PC49)

OC[C@@H](O)[C@H]1O[C@@H]2OC(C(Cl)(Cl)Cl)O[C@H]2[C@H]1O (some centres undefined)
inactive: outcome [1] | Potency [2] | Potency [3] | activity, negative = inhibition ([4]; parasite line A) 8.29% | activity, negative = inhibition ([4]; parasite line B) 19.1% | Potency (ATS189) | Potency (C2A) | Potency (CP191) | Potency (CP192) | Potency (CP201) | Potency (CP215) | Potency (CP237) | Potency (CP238) | Potency (CP268) | Potency (CP269) | Potency (CP286) | Potency (CP325) | Potency (CP329) | Potency (FAB9) | Potency (JCK) | Potency (PC49)

CC(C)C[C@H](NC(=O)[C@@H](Cc1c[nH]c2ccccc12)NC(=O)[C@@H](Cc1ccc(O)cc1)NC(=O)[C@@H](CO)NC(=O)[C@@H](Cc1c[nH]c2ccccc12)NC(=O)C(Cc1cnc[nH]1)NC(=O)C1CCC(=O)N1)C(=O)N[C@@H](CCCN=C(N)N)C(=O)N1CCC[C@@H]1C(=O)NCC(N)=O (some centres undefined)
inactive: outcome [1]

CCC(C)C1NC(=O)C(Cc2ccc(O)cc2)NC(=O)C(N)CSSCC(C(=O)N2CCCC2C(=O)NC(CC(C)C)C(=O)NCC(N)=O)NC(=O)C(CC(N)=O)NC(=O)C(CCC(N)=O)NC1=O (centres undefined)
inactive: outcome [1]

CCC(C)C1NC(=O)C(CCNCS(=O)(=O)O)NC(=O)C(NC(=O)C(CCNCS(=O)(=O)O)NC(=O)C(NC(=O)C(CCNCS(=O)(=O)O)NC(=O)CCCCC(C)C)C(C)O)CCNC(=O)C(C(C)O)NC(=O)C(CCNCS(=O)(=O)O)NC(=O)C(CCNCS(=O)(=O)O)NC(=O)C(C(C)CC)NC1=O (centres undefined) ({Heptanoyl(6-Me)}-[ξDab(CH2SO3H)]T[ξDab(CH2SO3H)][Dab][ξDab(CH2SO3H)]II[ξDab(CH2SO3H)][ξDab(CH2SO3H)]T; lactam 4-C; configuration not given here)
inactive: outcome [1]

CCNC(=O)[C@@H]1CCCN1C(=O)[C@H](CCCN=C(N)N)NC(=O)[C@H](CC(C)C)NC(=O)[C@@H](Cc1c[nH]c2ccccc12)NC(=O)[C@H](Cc1ccc(O)cc1)NC(=O)[C@H](CO)NC(=O)[C@H](Cc1c[nH]c2ccccc12)NC(=O)[C@H](Cc1cnc[nH]1)NC(=O)[C@@H]1CCC(=O)N1
inactive: outcome [1]

CC(C)CC(NC(=O)C(COC(C)(C)C)NC(=O)C(Cc1ccc(O)cc1)NC(=O)C(CO)NC(=O)C(Cc1c[nH]c2ccccc12)NC(=O)C(Cc1cnc[nH]1)NC(=O)C1CCC(=O)N1)C(=O)NC(CCCN=C(N)N)C(=O)N1CCCC1C(=O)NNC(N)=O (centres undefined)
inactive: outcome [1]

Nc1nc(O)c(-c2ccccc2)o1
inactive: outcome [1] | Potency [2] | Potency [3] | activity, negative = inhibition ([4]; parasite line A) 12.1% | activity, negative = inhibition ([4]; parasite line B) 6.38% | Potency (ATS189) | Potency (C2A) | Potency (CP191) | Potency (CP192) | Potency (CP201) | Potency (CP215) | Potency (CP237) | Potency (CP238) | Potency (CP268) | Potency (CP269) | Potency (CP286) | Potency (CP325) | Potency (CP329) | Potency (FAB9) | Potency (JCK) | Potency (PC49)

CC1(C)[C@@H](C=C(Cl)Cl)[C@@H]1C(=O)OCc1c(F)c(F)cc(F)c1F
inactive: outcome [1] | Potency [2] | Potency [3] | activity, negative = inhibition ([4]; parasite line A) 3.24% | activity, negative = inhibition ([4]; parasite line B) 1.84% | Potency (ATS189) | Potency (C2A) | Potency (CP191) | Potency (CP192) | Potency (CP201) | Potency (CP215) | Potency (CP237) | Potency (CP238) | Potency (CP268) | Potency (CP269) | Potency (CP286) | Potency (CP325) | Potency (CP329) | Potency (FAB9) | Potency (JCK) | Potency (PC49)

C=CC[N+]1(C)CCC23c4c5ccc(O)c4O[C@H]2C(=O)CC[C@@]3(O)C1C5 (some centres undefined)
inactive: outcome [1] | Potency [2] | Potency [3] | activity, negative = inhibition ([4]; parasite line A) 14% | activity, negative = inhibition ([4]; parasite line B) 14.5% | Potency (ATS189) | Potency (C2A) | Potency (CP191) | Potency (CP192) | Potency (CP201) | Potency (CP215) | Potency (CP237) | Potency (CP238) | Potency (CP268) | Potency (CP269) | Potency (CP286) | Potency (CP325) | Potency (CP329) | Potency (FAB9) | Potency (JCK) | Potency (PC49)

CC[C@H](C)[C@H](N)C1=N[C@H](C(=O)N[C@@H](CC(C)C)C(=O)N[C@@H](CCC(=O)O)C(=O)N[C@@H](C(=O)N[C@H]2CCCCNC(=O)[C@@H](CC(N)=O)NC(=O)[C@@H](CC(=O)O)NC(=O)[C@@H](Cc3cnc[nH]3)NC(=O)[C@@H](Cc3ccccc3)NC(=O)[C@@H]([C@@H](C)CC)NC(=O)[C@@H](CCCN)NC2=O)[C@@H](C)CC)CS1 ({Ileψ(thiazoline)Cys}-LE[d(aIle)]K[dOrn][d(aIle)][dF][dH][dD][dN]; lactam 4-C)
inactive: outcome [1]

Cc1ccc2c(c1)[C@@H]1CN(C)CC[C@H]1N2
inactive: outcome [1] | Potency [2] | Potency [3] | activity, negative = inhibition ([4]; parasite line A) 6.31% | activity, negative = inhibition ([4]; parasite line B) 11.3% | Potency (ATS189) | Potency (C2A) | Potency (CP191) | Potency (CP192) | Potency (CP201) | Potency (CP215) | Potency (CP238) | Potency (CP268) | Potency (CP269) | Potency (CP286) | Potency (CP325) | Potency (CP329) | Potency (FAB9) | Potency (JCK) | Potency (PC49)

CC1OC(O[C@H]2C[C@@H](O)[C@]3(CO)[C@@H]4C(CC[C@]3(O)C2)[C@@]2(O)CC[C@H](C3=CC(=O)OC3)[C@@]2(C)C[C@H]4O)C(O)C(O)C1O (some centres undefined)
inactive: outcome [1] | Potency [2] | Potency [3] | activity, negative = inhibition ([4]; parasite line A) -8.52% | activity, negative = inhibition ([4]; parasite line B) -0.0666% | Potency (ATS189) | Potency (C2A) | Potency (CP191) | Potency (CP192) | Potency (CP201) | Potency (CP215) | Potency (CP237) | Potency (CP238) | Potency (CP268) | Potency (CP269) | Potency (CP286) | Potency (CP325) | Potency (CP329) | Potency (FAB9) | Potency (JCK) | Potency (PC49)

CCCCCC(O)C1C(=O)OC(C)C(O)\C=C/C=C\C=C/C=C\C=C(\C)C(O)C(O)C(O)CC(O)CC(O)CC(O)CC(O)CC1O (centres undefined)
inactive: outcome [1] | Potency [2] | Potency [3] | activity, negative = inhibition ([4]; parasite line A) 11.9% | activity, negative = inhibition ([4]; parasite line B) -8.14% | Potency (ATS189) | Potency (C2A) | Potency (CP191) | Potency (CP192) | Potency (CP201) | Potency (CP215) | Potency (CP237) | Potency (CP238) | Potency (CP268) | Potency (CP269) | Potency (CP286) | Potency (CP325) | Potency (CP329) | Potency (FAB9) | Potency (JCK) | Potency (PC49)

C[C@H](N)Cc1ccccc1
inactive: outcome [1] | Potency [2] | Potency [3] | activity, negative = inhibition ([4]; parasite line A) -1.91% | activity, negative = inhibition ([4]; parasite line B) -0.429% | Potency (ATS189) | Potency (C2A) | Potency (CP191) | Potency (CP192) | Potency (CP201) | Potency (CP215) | Potency (CP237) | Potency (CP238) | Potency (CP268) | Potency (CP269) | Potency (CP286) | Potency (CP325) | Potency (CP329) | Potency (FAB9) | Potency (JCK) | Potency (PC49)
